ROMK primary = modulators of human ROMK potassium channel; 130,000 tested, 2% active; B-score at 10 µM; AID 1918; Tet-inducible ROMK, thallium flux fluorescence; actives lie on both sides; P48048;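 active = signal ratio slope over the read window, or its plate-corrected B-score, at least 3 SD from the plate mean, either direction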;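 note: B-score of the F/F0 ratio slope over 7 to 12 s after thallium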
Target sequence (P48048 whole entry, looked up): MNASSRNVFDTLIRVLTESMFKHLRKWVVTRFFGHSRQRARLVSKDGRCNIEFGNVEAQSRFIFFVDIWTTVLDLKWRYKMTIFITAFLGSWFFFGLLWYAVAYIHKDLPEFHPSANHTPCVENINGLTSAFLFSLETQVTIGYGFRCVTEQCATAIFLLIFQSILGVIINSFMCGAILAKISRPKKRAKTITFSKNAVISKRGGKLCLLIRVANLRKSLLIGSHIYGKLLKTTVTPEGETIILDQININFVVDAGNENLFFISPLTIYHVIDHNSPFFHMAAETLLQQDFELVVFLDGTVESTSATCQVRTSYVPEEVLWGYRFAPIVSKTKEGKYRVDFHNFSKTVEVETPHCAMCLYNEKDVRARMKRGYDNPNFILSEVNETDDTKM
Insulin prom inh = TRM-6 insulin promoter activity inhibition; 130,000 tested, 0.9% active; TRM-6 cells (human fetal islet line), insulin promoter-eGFP reporter, imaging; reporter expression induced with tamoxifen; inhibition, % at 2 µM;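 active = inhibition above the mean plus 3 SD, with well images judged a real hit on visual review, cut at about 60% in these data, passing the limit was not always enough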
Lmaj promast = Leishmania major promastigote growth inhibition; inhibition, % at 10 µM; 200,000 tested, 9% active; Leishmania major promastigotes, resazurin fluorescence viability; in the data active = inhibition above about 50%;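 note: promastigotes grown with compound for 44 hours at 28 °C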
p97 inhibitor = inhibitors of human p97 ATPase | inhibition, % at 8 µM | recombinant p97 ATPase, Kinase-Glo ATP luminescence, 3 h | P55072 | 220,000 tested, 0.42% active | AID 1481; in the data active = inhibition above about 15%;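 note: 0% = DMSO vehicle and 100% = wells lacking enzyme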
PTEN del growth = PTEN-deleted cell growth suppression; 140,000 tested, 1.2% active; viability, % at 10 µM; AID 827; HCT116 PTEN-null viability, CellTiter-Glo, 60 h; stronger effect = lower value;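 active = viability at or below a set limit, 4 SD under the median of all tested compounds, cut at about 3.7% in these data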;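 note: PTEN knockout HCT116 line with beta catenin targeted HCT116 as companion control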
HCT116 bCat-KO = beta-catenin-lacking colon tumor cell growth suppression | HCT116 beta-catenin knockout viability, CellTiter-Glo, 60 h; stronger effect = lower value | viability, % at 10 µM | AID 818 | 140,000 tested, 1.5% active;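 active = viability at or under a set limit, the compound median less 4 SD, cut at about 6% in these data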;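 note: 0% = Hyamine 1622 control at 20 µM and 100% = untreated cell control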
* marks the source's active call; other numbers are inactive results; x = not tested or not shown. This is a sample that favours compounds with a hit; in the whole collection about 10% have one here.

SMILES | ROMK primary | Insulin prom inh | Lmaj promast | p97 inhibitor | PTEN del growth | HCT116 bCat-KO
CCCS(=O)(=O)N1CCN(Cc2ccc(OCc3ccccc3)c(OC)c2)CC1 | x | 50 | 91* | 2 | x | x
O=C(NCc1nc2ccccc2[nH]1)C1=C[C@H](c2ccc3c(c2)OCO3)C[C@H](OCc2ccc(CO)cc2)O1 | x | x | 8 | 11 | x | x
CN(C)c1ccc(N/C=C/C(=O)c2ccccc2)cc1 | x | -13 | 100* | 3 | 55 | 52
O=C(Cn1c(/C=C/c2ccccc2)nc2ccccc21)Nc1ccc(F)cc1 | x | x | 63* | -5 | 63 | 74
O=C(CCn1nc(-c2ccc(Cl)cc2)c2ccccc2c1=O)Nc1cccnc1 | 1.1 | x | 62* | 3 | x | x
CCC(C)c1ccccc1NC(=O)COC(=O)c1ccc(C)c(NC(=O)c2ccco2)c1 (stereo unspecified) | -0.7 | 11 | 12 | 4 | 100 | 91
CC(=O)Nc1ccc(S(=O)(=O)NC(C(=O)O)C(C)O)cc1 (stereo unspecified) | x | x | x | 7 | x | x
CN1CCN(/N=C/c2ccc(Cl)c(Cl)c2)CC1 | -1.5 | x | 97* | 2 | 85 | 75
CC(C)Sc1nc2ccccc2n1CC(=O)NCc1ccc2c(c1)OCO2 | x | 91* | 5 | -3 | 81 | 94
O=C(O)c1cc([N+](=O)[O-])ccc1N1CCCCC1 | 0.17 | -15 | -1 | -3 | 108 | 96
CC1CC(C)(C)Nc2ccc(OC(=O)c3ccco3)cc21 (stereo unspecified) | x | -14 | 98* | 2 | 0.7* | 0.8*
NNC(=O)c1sccc1OCc1ccc(Cl)cc1Cl | -1.3 | x | 16 | -6 | x | x
CCN(CCCn1c(SCC#N)nc2ccccc2c1=O)c1ccccc1 | -1.9 | x | 44 | 0 | 56 | 55
COc1ccc(-n2cc3c(-c4cccc(Br)c4)nnc(C)c3n2)cc1 | -0.64 | -11 | 59* | -8 | 73 | 72
COc1ccc(C(=O)NNC2=NC(C)(C)Cc3ccccc32)cc1 | x | -23 | 49 | 5 | 108 | 92
COCCNC(=S)N(Cc1cccs1)Cc1cc2cccc(C)c2[nH]c1=O | -0.17 | x | 25 | -6 | x | x
COc1cc(-c2cc(C(=O)Nc3c(Cl)cc(Cl)cc3Cl)c3ccccc3n2)cc(OC)c1OC | -0.27 | 0 | 81* | 2 | 25 | 40
C=CCNC(=O)COc1ccc(S(=O)(=O)NC2CCCCC2)cc1 | x | 17 | -5 | 2 | 98 | 92
CC(C(=O)Nc1ccccc1-c1ccccc1)N1CCN(Cc2ccccc2)CC1 (stereo unspecified) | 0.89 | x | 17 | -8 | x | x
Cn1c(N)c(S(=O)(=O)NCc2ccc(Cl)cc2)c(=O)n(C)c1=O | 1.2 | -50 | 0 | 7 | x | x
O=C(N=Nc1c(O)[nH]c2ccccc12)c1ccccc1NS(=O)(=O)c1cccs1 | x | 3 | 68* | 6 | 97 | 93
CSC1=NSC2=NC(=O)/C(=C\c3coc4ccccc4c3=O)C(=N)N12 | x | x | -16 | 9 | 100 | 101
OCC(O)CNC(=S)NC1CCCCC1 (stereo unspecified) | -0.55 | x | -7 | 7 | x | x
COc1cc2c(cc1OC)CN(c1ccc(-c3ccccc3OC)nn1)CC2 | x | x | 100* | -4 | 7 | 2.7*
O=C1N/C(=N\N=C\c2cccnc2)SC1Cc1ccc(SC(F)F)cc1 (stereo unspecified) | 0.0015 | -2 | 74* | 4 | 6 | 8
SMILES | ROMK primary | Insulin prom inh | Lmaj promast | p97 inhibitor | PTEN del growth | HCT116 bCat-KO
COc1ccc(OCCOCCOc2ccc(C)cc2[N+](=O)[O-])cc1 | -0.15 | -6 | 2 | -6 | 90 | 92
COc1ccccc1CCNC(=O)Cc1cccs1 | 0.46 | x | x | -5 | x | x
COc1cc(-c2nc(-c3ccc(Br)o3)no2)cc(OC)c1OC | x | x | 3 | 19* | 79 | 82
O=C(Nc1nnc(-c2ccccc2)o1)c1ccc(Cl)cc1 | 10* | x | 9 | -3 | 20 | 28
Cc1ccc(N2C(=O)C3C(C2=O)C(C(=O)c2ccc(Cl)cc2)N2CCCC32)cc1 (stereo unspecified) | x | 6 | 94* | 9 | 98 | 99
CN(c1ccccc1)C1CCCCC1NS(=O)(=O)c1ccc(Cl)cc1 (stereo unspecified) | -0.065 | 27 | 35 | 2 | 35 | 39
COc1ccccc1C(=O)C1CCCN(C(=O)CCn2cnnn2)C1 (stereo unspecified) | x | x | x | 4 | x | x
S=C(NCC1CCCCC1)Nc1ccc(Oc2ccccc2)cc1 | x | 14 | 90* | 0 | 66 | 48
O=C(CCN1CCN(C/C=C/c2ccccc2)CC1)Nc1ccc(Cl)cc1 | x | -16 | 76* | -3 | 41 | 29
O=S(=O)(c1ccc(F)cc1)N1CN(Cc2ccco2)c2nc3ccccc3nc21 | -1.2 | 0 | 97* | -1 | 93 | 87
CC(C)(C)c1cccc(OCCCSc2ncccn2)c1 | x | -51 | 22 | -1 | 76 | 79
CCN(CC)S(=O)(=O)c1ccc(C)c(NS(=O)(=O)c2cc(/C=C/C(=O)O)cc(OC)c2OC)c1 | 1.1 | x | -1 | 3 | x | x
O=c1c(O)c(-c2ccc(O)cc2O)oc2cc(O)cc(O)c12 | x | 38 | -4 | 49* | 105 | 95
CC1CCN(CCCNC(=O)c2cc3sccc3n2C)CC1 | -0.66 | x | 92* | 3 | 70 | 72
O=C(NCc1ccc(F)cc1)C(Cc1ccccc1)NS(=O)(=O)c1cccs1 (stereo unspecified) | 0.057 | 0 | 100* | 5 | 97 | 85
Cc1ccc(CNC(=O)c2ccc([N+](=O)[O-])o2)cc1 | 0.0074 | x | 76* | 6 | 21 | 15
COCCn1c(=NC(=O)c2cc3ccccc3oc2=O)sc2cc(S(N)(=O)=O)ccc21 | 0.11 | -16 | -8 | 4 | 105 | 99
Cc1ccc(C)c(N=Nc2nc3ccccc3n2C)c1 | x | 10 | 83* | -1 | 71 | 68
Cc1cc(C)c2nc(NNC(=O)c3ccc(S(=O)(=O)N4CCc5ccccc5C4)cc3)sc2c1 | 0.53 | -256 | 99* | -5 | 6 | 4.0*
O=C(c1cccs1)N1CCN(C2CCN(Cc3ccccc3)CC2)CC1 | x | -3 | 91* | -3 | 110 | 99
Oc1ccc(CN2CCN(c3ccccc3)CC2)c2cccnc12 | 1.4 | 61 | 100* | -4 | 2.8* | 3.0*
CCSc1nnc(NC(=O)[C@@H](NC(=O)c2ccccc2)C(C)C)s1 | 0.2 | 25 | 50* | 1 | 93 | 84
COc1ccc(NC(=O)/C(C#N)=C/c2c(C)nn(-c3ccc(F)cc3)c2Cl)cc1OC | 0.17 | -6 | 7 | 1 | 80 | 77
O=C(N/N=C/c1cccc(O)c1)c1csc2ccccc12 | 0.7 | -23 | 69* | 1 | 74 | 74
CC(=O)Nc1ccc(NC2=C/C(=N/S(=O)(=O)c3cccs3)c3ccccc3C2=O)cc1 | -0.35 | -55 | 100* | 8 | x | x
c1ccc2c(c1)[nH]c1nc(SCCN3CCOCC3)nnc12 | x | 0 | 7 | 3 | 66 | 68
Cc1ccc(S(=O)(=O)N(Cc2ccccc2)c2ccccc2C(=O)NCc2cccnc2)cc1 | x | -13 | 64* | -2 | 80 | 74
O=c1[nH]c2ccc(Cl)cc2c(O)c1Cc1ccccc1 | -0.0097 | 73* | -5 | 7 | x | x
O=C(CSCc1ccc(Cl)cc1)Nc1ccccc1C(=O)N1CCOCC1 | x | 7 | -4 | 2 | 84 | 90
